# Screening results from PubChem.
# In the library only some 9.9% were active in any assay of this set; here they are far more common.
# ALDH1A1 inh = qHTS Assay for Inhibitors of Aldehyde Dehydrogenase 1 (ALDH1A1); Purified ALDH1A1, NADH fluorescence, propionaldehyde substrate; 220,000 compounds, 7.3% hits; Potency, µM (titrated, usually from 75.3 µM), without a hit: at the top dose activity, negative = inhibition, actives largely listed as inhibitors; Aldehyde dehydrogenase 1A1 (Homo sapiens), P00352; AID 1030, 2008;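 note: plate controls were no enzyme wells and a reference inhibitor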
# HPGD inh = qHTS Assay for Inhibitors of HPGD (15-Hydroxyprostaglandin Dehydrogenase). 15-hydroxyprostaglandin dehydrogenase [NAD(+)] (Homo sapiens), P15428. purified HPGD, NADH fluorescence kinetic, PGE2 substrate. Potency, µM, for inactives: at the highest dose activity change, negative = inhibition, usual class: inhibitors. 150,000 compounds, 4.3% hits
# Target sequence (P15428 whole entry, looked up): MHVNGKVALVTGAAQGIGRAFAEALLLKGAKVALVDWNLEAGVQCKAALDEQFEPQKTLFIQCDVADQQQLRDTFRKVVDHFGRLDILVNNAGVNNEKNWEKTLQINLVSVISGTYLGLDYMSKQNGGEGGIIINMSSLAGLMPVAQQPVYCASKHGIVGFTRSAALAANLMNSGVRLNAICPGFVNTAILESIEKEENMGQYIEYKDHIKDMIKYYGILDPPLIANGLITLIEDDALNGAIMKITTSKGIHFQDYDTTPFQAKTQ
#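 NADH formation kinetics: reaction with 30 uM PGE2 and 1 mM NAD+ (final), 20 nM enzyme, Tris-HCl pH 8 with Tween 20, after 15 min compound preincubation at room temperature. Fluorescence change, last versus first of five reads.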
# Tau ThT inhib = qHTS for Inhibitors of Tau Fibril Formation, Thioflavin T Binding; Potency, µM (doses to about 57.4 µM), for the others: at the highest dose activity, negative = inhibition, usual class: inhibitors; 270,000 compounds, 2.1% hits; Microtubule-associated protein tau (Homo sapiens), P10636; AID 1460, 2008; recombinant tau K18 P301L, heparin-induced fibrillization, ThT fluorescence; active = well fitted curve in the direction sought with a large enough effect; inconclusive = small, poorly fitted or top-dose-only effect, or another doubt; inactive = no such curve, though single readings can be large; an effect the other way counts as inactive or inconclusive; note: nearly all actives have a fitted effect of over 55% in size
#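 Using a mix of unlabeled (15 uM) and Alexa 594-labeled (0.24 uM) tau K18 P301L, heparin-triggered fibrillization over 6 hr at 37 C was scored by ThT fluorescence.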
# Tau fluor counter = Counterscreen qHTS for Inhibitors of Tau Fibril Formation, Fluorescence Polarization; tau K18 P301L Alexa594 fluorescence, heparin fibrillization; Potency, µM (titrated, usually from 57.7 µM), for inactives: top-dose activity change, negative = decrease; 280,000 compounds, 0.93% hits; active = well fitted curve in the direction sought with a large enough effect; inconclusive = small, poorly fitted or top-dose-only effect, or another doubt; inactive = no such curve, though single readings can be large; an effect the other way counts as inactive or inconclusive; note: nearly all actives have a fitted effect of over 55% in size
#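 Human K18 P301L tau (15 uM unlabeled plus 0.24 uM Alexa 594-labeled, final) in 100 mM sodium acetate pH 7 was mixed with compound and 20 uM heparin and incubated 6 hr at 37 C.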
# KDM4E inh = qHTS Assay for Inhibitors of Human Jumonji Domain Containing 2E (JMJD2E) | Potency, µM (series often up to 57.1 µM), without a hit: at the highest dose activity change, negative = inhibition, hits mostly inhibitors | JMJD2E catalytic domain, FDH-coupled NADH fluorescence (FDH is formaldehyde dehydrogenase) | 230,000 compounds, 1.6% hits | Lysine-specific demethylase 4E (Homo sapiens), B2RXH2;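 note: 0% = wells with enzyme and -100% = buffer wells without enzyme; nearly all actives have a fitted effect of over 50% in size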
# Target sequence (B2RXH2 1-337 limits assumed): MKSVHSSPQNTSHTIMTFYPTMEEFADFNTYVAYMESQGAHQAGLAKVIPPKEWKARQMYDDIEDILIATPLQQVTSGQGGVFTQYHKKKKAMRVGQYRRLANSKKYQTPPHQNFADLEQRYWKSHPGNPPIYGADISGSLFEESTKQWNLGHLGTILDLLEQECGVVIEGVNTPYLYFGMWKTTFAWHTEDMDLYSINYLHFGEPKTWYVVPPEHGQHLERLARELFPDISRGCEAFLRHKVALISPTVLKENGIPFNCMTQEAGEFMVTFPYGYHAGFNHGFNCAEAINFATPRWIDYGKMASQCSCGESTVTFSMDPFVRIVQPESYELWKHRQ
# Tau fibril FP = qHTS for Inhibitors of Tau Fibril Formation, Fluorescence Polarization. Microtubule-associated protein tau (Homo sapiens), P10636. AID 1468, 2008. Potency, µM (doses to about 57.7 µM), for inactives: at the top dose activity, negative = inhibition, hits mostly inhibitors. 280,000 compounds, 0.39% hits. K18 P301L tau heparin fibrillization, Alexa594 FP, 6 h; active = well fitted curve in the direction sought with a large enough effect; inconclusive = small, poorly fitted or top-dose-only effect, or another doubt; inactive = no such curve, though single readings can be large; an effect the other way counts as inactive or inconclusive; note: nearly all actives have a fitted effect of over 55% in size
#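 Heparin (20 uM) drove fibril formation of recombinant tau K18 P301L, 15 uM unlabeled with 0.24 uM Alexa 594 label, for 6 hr at 37 C in 100 mM sodium acetate pH 7. Fluorescence polarization (555/632 nm) read 1 hr after 30 uM ThT.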
# Numbers without * were called inactive; ? = inconclusive; / = no result shown; ! = not active in a repeat; [ ] = dose if it differs, or a comment. Unless noted, calls come from the whole dose curve; as a rule, active = well fitted inhibition curve with a large enough effect (not every such curve was filed as active); inconclusive = small, poorly fitted or top-dose-only effect, or another doubt; inactive = no such curve, though single readings can be large or run the other way. Unless noted, % is set by controls: 0 for no effect and ±100 for the full control effect; potency is the fitted concentration of half-maximal effect.
SMILES,ALDH1A1 inh,HPGD inh,Tau ThT inhib,Tau fluor counter,KDM4E inh,Tau fibril FP
c1ccc(CN2CCC3(CCNCC3)CC2)cc1,?,5%,/,/,/,/
O=C(Cc1ccccc1)N1CCN(CC2CC=CCC2)CC1 (configuration not stated),13µM*,-8%,-6%,-7%,?,1%
COc1ccc(Nc2c(-c3cc(Br)ccc3O)nc3ncccn23)cc1OC,/,/,?,8.9µM*[quencher],/,14%
CCN1C(=O)/C(=C/c2ccc3c(c2)CCN3CCCCl)C(=O)NC1=S,0.2µM*,7.9µM*,18µM*,-11%,?,?
CCN(CC)CCCN=Cc1c(O)n(Cc2ccc(F)cc2)c(=O)[nH]c1=O,11%,-12%,-3%,-3%,0%,-5%
Cc1ccc(-n2ncc(C(=O)N3CCN(c4ccc(Cl)cc4)CC3)c2C2CCN(C(=O)OC(C)(C)C)CC2)c(C)c1,/,/,?,-12%,/,1%
CN1C(=O)C(=Cc2ccccc2OCc2ccc(Cl)cc2)C(=O)N(C)C1=O,18µM*,22µM*,?,-7%,20µM*,-1%
CCOc1cc(C=C2C(=O)NC(=O)NC2=O)ccc1OCC(=O)N1CCOCC1,35µM*,-18%,?,-18%,?,?
Cc1nn(CCC#N)c2c1P(=S)(N1CCCC1)OC(c1ccc(F)cc1)=N2 (configuration not stated),7.1µM*,20µM*,32µM*,-25%,-13%,?
O=Cc1cn(Cc2cccc(F)c2)c2ccccc12,0.56µM*,-4%,-3%,-6%,-8%,-3%
Cc1ccc(Cn2cccc(C(=O)Nc3cc(C)on3)c2=O)cc1,/,/,-7%,-8%,/,-15%
CC[C@@H]1CN2CCc3cc(OC)c(OC)cc3[C@@H]2C[C@@H]1C[C@H]1NCCc2cc(OC)c(OC)cc21,-6%,0%,0%,-1%,-3%,-2%
C[C@]12CC[C@@H]3c4ccc(O)c(O)c4CC[C@H]3[C@@H]1CC[C@@H]2O,/,/,14µM*,?,1.4µM*,?
CC(=O)[O-].CC(=O)[O-].O.O.O.[Pb+2],15µM*,0%,/,/,/,/
C/C(=C\c1ccc(N(C)C)cc1)[N+](=O)[O-],?,-27%,13µM*,14µM*[quencher],1%,-6%
CC(C)CN(CC(C)C)c1ccc(C=C2C(=O)NC(=S)NC2=O)cc1[N+](=O)[O-],11µM*,8.9µM*,25µM*,?,?,?
Cn1c(=O)oc2cc(NC(=O)CCl)ccc21,/,/,-13%,-2%,?,1%
CC(=O)O[C@H]1[C@H]2[C@@H](OC(=O)Cc3ccccc3)[C@@H](C)C[C@]2(OC(C)=O)C(=O)/C(C)=C/[C@@H]2[C@H](CC[C@@]13CO3)C2(C)C,-2%,-4%,?,-24%,/,-3%
C/C(CC(=O)N1CCN(C=O)CC1)=N\NC(=O)c1cccc([N+](=O)[O-])c1,25µM*,/,-15%,1%,2%,-2%
FC(F)(F)c1ccc2c(c1)ncn2C1CCN(Cc2nnnn2C2CCCCC2)CC1,0.56µM*,?,-6%,-8%,9%,0%
O=C1/C(=C/c2cc([N+](=O)[O-])ccc2Cl)N2CCC1CC2,?,-8%,-19%,-14%,-1%,-4%
CC1=CC(c2ccccc2)NC(=S)N1 (configuration not stated),7.1µM*,13µM*,3%,1%,-2%,11%
C=CCBr,-17%,-4%,/,/,/,/
CCCCC/C=C\C/C=C\C/C=C\C/C=C\CCCC(=O)NCc1ccoc1,18µM*,-26%,22µM*,-12%,/,?
Cc1ccc(NC(=O)Cn2c(=O)oc3cc(S(=O)(=O)N4CCCCCC4)ccc32)cc1Cl,/,/,6%,-10%,/,?
SMILES,ALDH1A1 inh,HPGD inh,Tau ThT inhib,Tau fluor counter,KDM4E inh,Tau fibril FP
O=C1NC(=O)N(Cc2ccco2)C(=O)/C1=C/C=C/c1ccco1,/,/,8.9µM*,-22%,25µM*,?
CCC(CO)NC(=O)C1C=C2c3cccc4[nH]cc(c34)CC2N(C)C1 (configuration not stated),?,?,-16%,-17%,?,-8%
Cc1cc(NC(=O)COC(=O)c2c(C)nn(Cc3ccccc3)c2C)no1,5%,-1%,-6%,-12%,11%,-2%
CN(C)c1ccc(/C=C/C=C2/C(=O)NC(=O)N(c3ccccc3)C2=O)cc1,?,/,4µM*,?,-9%,?
Cc1ccc(NC(=O)Nc2ccc3nc(N4CCN(C)CC4)cc(C)c3c2)cc1F,/,/,14µM*,7.1µM*[quencher],/,?
Cc1nn(Cc2ccccc2)c(C)c1C(=O)OCC(=O)Nc1ccccc1SCC#N,25µM*,-5%,-12%,-13%,-5%,6%
CCCOC(=O)[C@@H]1[C@@H](C(=O)O)[C@H]2CC[C@@H]1O2,-3%[13.5 µM],-1%,/,/,/,/
CCOC(=O)c1ccc(N=Cc2c(O)n(-c3ccccc3F)c(=S)[nH]c2=O)cc1,-7%,-7%,-18%,-3%,8%,-2%
Cc1ccccc1-n1c(O)c(/C=N/Nc2nc3c(c(=O)n(C)c(=O)n3C)n2C)c(=O)[nH]c1=S,13µM*,-19%,?,-14%,?,?
Cc1ccc(Cl)cc1N1CCN(CCN)CC1,28µM*,9%,-7%,-2%,-1%,3%
COc1cc2c(cc1O)C[C@H]1c3c(cc(OC)c(O)c3-2)CCN1C,?,?,14µM*,?,?,?
C/C(=N\Nc1ccccc1)c1c(O)n(C)c(=O)n(C)c1=O,25µM*,-11%,?,-13%,?,7%
CCCCCCCCCOc1ccc2[nH]cc(CCN)c2c1,1%,-4%,?,7.9µM*[quencher],25µM*!,?
COc1ccc(N2C(=O)C(Cl)=C(N3CCN(Cc4ccccc4)CC3)C2=O)cc1,?,-10%,25µM*,-30%,1%,28µM*
CN1C(=O)NC(=O)/C(=C\C=C\c2ccccc2[N+](=O)[O-])C1=O,?,/,25µM*,-22%,?,?
COc1ccc(C=O)cc1,7.9µM*,6%,/,/,/,/
CCCCCOc1c(OC)ccc2cc(C(=O)NCc3ccc4c(c3)OCO4)c(=O)[nH]c12,?,-12%,-24%,-17%,/,14%
ClC(Cl)C(Cl)Cl,12%,-12%,/,/,/,/
